Laboratory results from PubChem BioAssay (Tox21).
“And” between values parts separate entries of the source, which are not always exact repeats. Identical values can stand only once. Results filed as inconclusive are left out. Some structures have more than one record in an assay (separate samples or runs), and their calls can disagree. The source made the active and inactive calls.
On the % scale 0 is the no-effect control and ±100 the full control effect.

The compounds below were run against Glucocorticoid receptor (Homo sapiens) (UniProt P04150) (assay: qHTS assay to identify small molecule agonists of the glucocorticoid receptor (GR) signaling pathway (AID 720691; active means well fitted activation curve with a large enough effect in the signal ratio in the repeat runs, not every such curve was filed as active; the % refers to the signal ratio; further: potency means the concentration at half of the fitted maximal effect)). Settings: GR-bla HeLa, beta-lactamase reporter ratio, 18 h; series mostly up to 62.4 µM; activation: at the top concentration.
Chain of Glucocorticoid receptor (Homo sapiens) (P04150 whole entry, looked up): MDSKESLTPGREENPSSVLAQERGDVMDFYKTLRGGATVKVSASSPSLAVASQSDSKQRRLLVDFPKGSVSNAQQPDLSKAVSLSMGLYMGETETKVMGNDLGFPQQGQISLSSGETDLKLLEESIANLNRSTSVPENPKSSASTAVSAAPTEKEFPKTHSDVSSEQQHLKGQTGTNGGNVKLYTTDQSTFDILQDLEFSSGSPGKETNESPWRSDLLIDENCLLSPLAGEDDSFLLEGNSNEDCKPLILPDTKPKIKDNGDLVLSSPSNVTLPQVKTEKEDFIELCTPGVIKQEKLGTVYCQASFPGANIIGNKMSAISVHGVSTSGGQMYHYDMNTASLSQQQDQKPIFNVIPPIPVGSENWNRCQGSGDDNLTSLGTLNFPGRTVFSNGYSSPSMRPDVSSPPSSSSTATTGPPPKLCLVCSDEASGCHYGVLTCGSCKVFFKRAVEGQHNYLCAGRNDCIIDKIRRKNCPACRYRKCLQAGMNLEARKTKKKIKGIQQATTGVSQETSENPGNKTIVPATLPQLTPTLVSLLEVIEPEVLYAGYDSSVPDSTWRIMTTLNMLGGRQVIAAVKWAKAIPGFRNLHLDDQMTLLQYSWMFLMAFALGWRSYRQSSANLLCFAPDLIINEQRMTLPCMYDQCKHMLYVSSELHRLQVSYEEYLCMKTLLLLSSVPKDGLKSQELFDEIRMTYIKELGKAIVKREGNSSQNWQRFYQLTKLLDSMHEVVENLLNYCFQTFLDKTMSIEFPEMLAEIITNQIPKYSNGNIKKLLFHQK
In short: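 Agonist-mode qHTS in HeLa cells stably expressing a glucocorticoid-response-element beta-lactamase reporter. Fluorescence intensity read with FRET substrate (2 h, room temperature) after 18 h compound treatment at 37 C.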
COc1nc(N)nc2c1ncn2[C@@H]1O[C@H](CO)[C@@H](O)[C@@H]1O was tested, and the “activation” value was -1.35% (inactive).
With CCSC(=O)N(CC(C)C)CC(C)C the “activation” value was -0.759% (inactive).
For CC1(C)CO[C@@H](CC(=O)O)CN1, the “activation” value was 0.763% (inactive).
In the case of COCCc1ccc(OCC(O)CNC(C)C)cc1 (stereo not drawn), the Potency is reported as “inactive and 10.7 µM (active)”.
N[C@H]1CN(c2c(F)cc3c(=O)c(C(=O)O)cn(C4C[C@H]4F)c3c2Cl)CC12CC2 (stereo partly drawn) was tested, and the “activation” value was -3.93% (inactive).
With CC(C[N+](C)(C)C)OC(N)=O (stereo not drawn) the “activation” value was 0.975% (inactive).
With O=C(O)CCCc1ccccc1 the “activation” value was -0.0057% (inactive).
For N#Cc1ccc(C2CCCc3cncn32)cc1 (stereo not drawn), the “activation” value was 1.18% [at 29.2 µM] (inactive).
In the case of O=C(O)c1ccccc1OP(=O)(O)O, the “activation” value is reported as -0.343% (inactive).
C=CCS(=O)(=O)O was tested, and the “activation” value was 2.96% (inactive).
With O=C(O)CCCl the “activation” value was -1.85% [at 79.2 µM] (inactive).
NS(=O)(=O)c1cc(C(=O)O)cc(N2CCCC2)c1Oc1ccccc1 was tested, and the Potency was 9.1 µM (active).
CN(C(=O)c1c(O)c2ccccc2n(C)c1=O)c1ccccc1 was tested, and the “activation” value was 0.744% (inactive).
CO[Si](CCCOCC1CO1)(OC)OC (stereo not drawn) was tested, and the Potency was “inactive”.
With CCCN(CCC)CCc1cccc2c1CC(=O)N2 the “activation” value was 5.09% (inactive).
In the case of NC(=O)COCCN1CCN(C(c2ccccc2)c2ccc(Cl)cc2)CC1 (stereo not drawn), the “activation” value is reported as -0.606% (inactive).
For NC(=O)Nc1ccccc1, the “activation” value was -1.77% (inactive).
For CCC(=O)OC(C)c1ccccc1 (stereo not drawn), the “activation” value was 6.24% (inactive).
CCCc1cc(C(N)=S)ccn1 was tested, and the “activation” value was -4.41% (inactive).
CC/C=C\CC/C=C/C(OCC)OCC was tested, and the “activation” value was 6.64% (inactive).
With OC(CCN1CCCCC1)(c1ccccc1)C1CC2C=CC1C2 (stereo not drawn) the Potency was “inactive”.
In the case of O=C1CCCCCCCCCCCN1, the Potency is reported as “inactive”.
With COc1ccc2c(c1)c(CC(=O)OCC(=O)O)c(C)n2C(=O)c1ccc(Cl)cc1 the “activation” value was -8.95% (inactive).
In the case of COC(=O)c1c(Cl)c(Cl)c(C(=O)OC)c(Cl)c1Cl, the Potency is reported as “inactive”.
For N=C(N)c1ccc(OCCCOc2ccc(C(=N)N)cc2)cc1, the “activation” value was 5.58% (inactive).
In the case of N[C@H](C(=O)O)c1ccc(O)cc1, the “activation” value is reported as -0.54% (inactive).

What follows are compounds tested against Glucocorticoid receptor (Homo sapiens) (UniProt P04150) (assay: qHTS assay to identify small molecule antagonists of the glucocorticoid receptor (GR) signaling pathway (AID 720692; active means well fitted inhibition curve with a large enough effect in the signal ratio in the repeat runs, not every such curve was filed as active; the % refers to the signal ratio)). Settings: GR-bla HeLa, beta-lactamase FRET ratio, dexamethasone-stimulated, 18 h; series mostly up to 58.5 µM; activity change, negative = inhibition: at the top concentration.
In short: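 Inhibition of dexamethasone-driven (5 nM final) beta-lactamase expression was measured in GRE-reporter HeLa cells over 18 h at 37C. Fluorescence was read after 2 h with the B/G FRET substrate at room temperature.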
COc1nc(N)nc2c1ncn2[C@@H]1O[C@H](CO)[C@@H](O)[C@@H]1O was tested, and the “activity change, negative = inhibition” value was 0.393% (inactive).
For CCSC(=O)N(CC(C)C)CC(C)C, the “activity change, negative = inhibition” value was -0.622% (inactive).
With COCCc1ccc(OCC(O)CNC(C)C)cc1 (stereo not drawn) the Potency was “inactive”.
N[C@H]1CN(c2c(F)cc3c(=O)c(C(=O)O)cn(C4C[C@H]4F)c3c2Cl)CC12CC2 (stereo partly drawn) was tested, and the “activity change, negative = inhibition” value was -8.04% (inactive).
For CC(C[N+](C)(C)C)OC(N)=O (stereo not drawn), the “activity change, negative = inhibition” value was 6.9% (inactive).
With O=C(O)CCCc1ccccc1 the “activity change, negative = inhibition” value was -5.28% (inactive).
With N#Cc1ccc(C2CCCc3cncn32)cc1 (stereo not drawn) the “activity change, negative = inhibition” value was 16.4% [at 27 µM] (inactive).
In the case of O=C(O)c1ccccc1OP(=O)(O)O, the “activity change, negative = inhibition” value is reported as -19.7% (inactive).
In the case of O=C(O)CCCl, the “activity change, negative = inhibition” value is reported as -18.6% [at 78.9 µM] (inactive).
NS(=O)(=O)c1cc(C(=O)O)cc(N2CCCC2)c1Oc1ccccc1 was tested, and the “activity change, negative = inhibition” value was 19.3% [at 27 µM] (inactive).
In the case of CN(C(=O)c1c(O)c2ccccc2n(C)c1=O)c1ccccc1, the “activity change, negative = inhibition” value is reported as 1.48% (inactive).
CO[Si](CCCOCC1CO1)(OC)OC (stereo not drawn) was tested, and the Potency was “inactive”.
In the case of NC(=O)COCCN1CCN(C(c2ccccc2)c2ccc(Cl)cc2)CC1 (stereo not drawn), the “activity change, negative = inhibition” value is reported as 6.02% (inactive).
With OC(CCN1CCCCC1)(c1ccccc1)C1CC2C=CC1C2 (stereo not drawn) the Potency was “inactive”.
In the case of O=C1CCCCCCCCCCCN1, the Potency is reported as “inactive”.
With COC(=O)c1c(Cl)c(Cl)c(C(=O)OC)c(Cl)c1Cl the “activity change, negative = inhibition” value was -15.8% (inactive).
For N[C@H](C(=O)O)c1ccc(O)cc1, the “activity change, negative = inhibition” value was -0.0706% (inactive).
